YopH inh = inhibitors of Yersinia enterocolitica YopH tyrosine phosphatase | AID 898 | fluorescence Ex485/Em525 | inhibition, % (no concentration beside the values) | actives 0.16% (n = 140,000); in the data active = inhibition above about 50%
RmlCD inh mix = inhibitors of RmlC and RmlD coupled enzymes; RmlC/RmlD coupled enzyme inhibition, 384-well mixture HTS; inhibition, % at 5.5 µM; actives 0.39% (n = 110,000); AID 1532; in the data active = inhibition above about 30%, passing the limit was not always enough
RmlCD fluor art = shows fluorescent artifact in RmlC/RmlD assay, dose-response counter-screen | shares compounds with RmlCD inh mix | RmlC/RmlD assay fluorescence artifact counter-screen | calls only | actives 96% (n = 360) | AID 1696; call rule not given here;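 note: compound alone with no enzyme and no substrates present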
An asterisk follows results filed as active. An excerpt weighted towards active compounds, which were near 0.41% of everything screened.

CC(C)C(=O)N1CCC2(CC1)Oc1ccc(Cl)cc1C(=O)C21CC(c2cccnc2)=NO1 (stereo unspecified) was read as RmlCD inh mix -10.
`O=C(Nc1ccc(-c2nc3cc(NC(=O)c4cccs4)ccc3o2)cc1)c1cccs1` gave YopH inh -28, RmlCD inh mix 93* and RmlCD fluor art active.
Screening COc1ccc(C)cc1NC(=O)c1cnc2scc(C)n2c1=O returned YopH inh 23, RmlCD inh mix 47* and RmlCD fluor art active.
For Cn1cc(Br)c(C(=O)N2CCN(c3cccc(Cl)c3)CC2)n1 the results were YopH inh 1 and RmlCD inh mix 6.
`CCOC(=O)CC(=O)CSc1nc(-c2cccnc2)ccc1C#N` gave YopH inh -41 and RmlCD fluor art active.
CCCCc1cc(=O)oc2c(CN(CC)CC)c(O)c(Cl)cc12 was read as YopH inh -19, RmlCD inh mix 85* and RmlCD fluor art active.
`Cc1c(O)c(CN2CCCCC2)cc2c1oc(=O)c1ccccc12` gave YopH inh -30.
Cc1cc(=O)[nH]c2cc(O)ccc12 was read as YopH inh -64 and RmlCD inh mix -2.
Screening OCCN1CCN(CCCc2c3c(cc4c2CCC4)CCC3)CC1 returned YopH inh -27.
For COc1ccc(Cl)cc1NC(=O)C(C)N(C)Cc1ccc(C(F)(F)F)cc1 (stereo unspecified) the results were YopH inh -38.
C/C(N)=C(/C#N)C(=O)COC(=O)C1CCC(C(C)(C)C)CC1 (stereo unspecified) was read as YopH inh -19 and RmlCD inh mix -13.
For O=C(/C=C/c1cc([N+](=O)[O-])ccc1OC(F)F)Nc1cccc2ccccc12 the results were YopH inh -6.
O=C(COc1ccc(C(=O)c2ccccc2)cc1)NCC(=O)Nc1ccccc1Br was read as YopH inh -15.
`CC(=O)Oc1ccc2ccc(=O)oc2c1` gave RmlCD inh mix active and RmlCD fluor art active.
CCc1cc2c(=O)c(-c3nc4ccccc4n3C)c(C)oc2c(CN(CC)CC)c1O was read as YopH inh -23 and RmlCD inh mix 13.
CCOC(=O)C1=C(c2cccc(Oc3ccccc3)c2)NC(=S)NC1C (stereo unspecified) was read as YopH inh -15 and RmlCD inh mix 16.
For C=CCNc1oc(-c2cccs2)nc1C#N the results were YopH inh -15, RmlCD inh mix 108* and RmlCD fluor art active.
For CC1(C)CC(=O)C(C(C2=C(O)CC(C)(C)CC2=O)c2cccc(O)c2)C(=O)C1 (stereo unspecified) the results were YopH inh -14 and RmlCD inh mix -10.
For COc1ccc(-c2nc(C#N)c(N3CCC(C(N)=O)CC3)o2)cc1OC the results were YopH inh -8, RmlCD inh mix 41* and RmlCD fluor art active.
Screening CC1CN(C(=O)C2(C)CC2(Br)Br)CC(C)O1 (stereo unspecified) returned YopH inh -29.
Screening C#Cc1ccc([C@@H]2C=C(C(=O)N3CCOCC3)O[C@H](OCc3ccc(CO)cc3)C2)cc1 returned RmlCD inh mix 5.
Screening O=C(C1CCCN(S(=O)(=O)c2ccccc2[N+](=O)[O-])C1)N1CCCC1 (stereo unspecified) returned YopH inh -10.
For COc1cc(NC(=O)c2cccs2)c(C(=O)OCC(=O)NCc2ccccc2)cc1OC the results were YopH inh -18, RmlCD inh mix 45* and RmlCD fluor art active.
COC(=O)C1=C(C(=O)OC)[C@@H]2Nc3ccccc3[C@@]23C[C@@H](C(=O)OC)N(C(=O)NC2CCCCC2)C3=N1 was read as RmlCD inh mix -12.
Screening COc1ccc2cc(-c3nc4ccccc4n3C)c(=O)oc2c1 returned YopH inh -24, RmlCD inh mix 31* and RmlCD fluor art active.
`CCc1c(C)c2ccc(O)c(CN(C)C)c2oc1=O` gave YopH inh -30, RmlCD inh mix 131* and RmlCD fluor art active.
For OCC[C@H]1C[C@@H](O)[C@H](O)[C@]2(CCCCO2)O1 the results were RmlCD inh mix -7.
For O=C(CN1CCOCC1)N1CCN(c2ccc3ccccc3n2)CC1 the results were RmlCD inh mix 14.
Screening CCN1CCN(Cc2c(O)c(Cl)cc3c(C)cc(=O)oc23)CC1 returned YopH inh 11 and RmlCD inh mix inconclusive.
COc1cc(O)c(C(CC(=O)N2CCOCC2)c2cc(OC)c(OC)c(OC)c2)c(OC)c1 (stereo unspecified) was read as RmlCD inh mix 5.
Screening COC(=O)c1sc2cnccc2c1N returned YopH inh -34, RmlCD inh mix 34* and RmlCD fluor art active.
For CCN(CC)CCNC(=S)N1CCn2c(nc3ccccc32)C1 the results were YopH inh -15.
`CCC1CCc2c(sc3nc(SCC(=O)NCc4ccco4)n(-c4ccccc4)c(=O)c23)C1` (stereo unspecified) gave YopH inh -40 and RmlCD inh mix 5.
`O=C(NCCN1CCCCC1)c1ccc2c(c1)OCCO2` gave YopH inh -59 and RmlCD inh mix 6.

Source: PubChem
